The source made the active and inactive calls. Unless noted, the rule behind the calls is not given here.
Experiments:
[1] = test system: Wnt5a (protein binding on small-molecule microarray); assay: Wnt5a binders on small-molecule microarray, primary screen, biophysical, 635/667 nm fluorescence (AID 1142); details: 635 nm fluorescence, higher = more signal;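 note: fluorescence read at 667 nm with signal to noise per printed feature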
[2] = cell viability in Huh7 cells, primary screen, cytotoxicity control for HCV replication inhibitor project, CellTiter-Glo luminescence, basal, 48 h (AID 1143); details: Huh7 HCV replicon, higher = more signal, called active from +8 up or from −8 down;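 note: Huh7 hepatoma cells carrying a hepatitis C replication reporter with no stimulus; test concentration not given here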
[3] = P. aeruginosa biofilm formation inhibitors, primary screen, PAO1 strain, BacTiter-Glo luminescence, LB-PBS (AID 1144); details: 12 h, higher = more signal
[4] = CREB reporter modulators without forskolin, primary screen, cell-based, PC12, CRE-LacZ reporter, unstimulated (AID 1145); details: no forskolin, luminescence, 4.5 h, higher = more signal, called active from +8 up or from −8 down
[5] = CREB reporter modulators under forskolin, primary screen, cell-based, PC12, CRE-LacZ reporter, forskolin-stimulated (AID 1146); details: luminescence, 4.5 h, higher = more signal, called active from +8 up or from −8 down;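 note: PC12 cells with 6xCRE LacZ reporter stimulated by forskolin 10 µM; beta-galactosidase reporter signal reflecting CREB driven transcription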
[6] = target: Streptavidin (Streptomyces avidinii) (UniProt P22629); assay: streptavidin binders on small-molecule microarray, primary screen, artefact control for SMM compound annotation, biophysical, 635/667 nm fluorescence (AID 1147); details: streptavidin binding, higher = more signal;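 note: signal reflects streptavidin binding to arrayed compounds as a control protein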
[7] = small-molecule binders of probe aInhba, primary screen, biochemical, small-molecule microarray, 635/667 nm fluorescence (AID 1148); details: higher = more signal;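 note: score merges 667nm spot fluorescence with signal-to-noise for antibody binding to printed compounds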
Torsin-1A (Homo sapiens) [8] = target: Torsin-1A (Homo sapiens) (UniProt O14656); assay: torsin A binders from cell lysate, primary screen, small-molecule microarray, wild-type, 635/667 nm (AID 1149); details: COS7 hTOR1A-WT lysate, 635 nm fluorescence, higher = more signal
Torsin-1A (Homo sapiens) [9] = target: Torsin-1A (Homo sapiens) (UniProt O14656); assay: small-molecule binders of mutant TOR1A in lysate, primary screen, cell lysate, small-molecule microarray, COS7 lysate, 635/667 nm fluorescence (AID 1150); details: COS7 hTOR1A mutant lysate, 635 nm fluorescence, higher = more signal;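 note: score pools 667 nm emission and signal to noise measuring lysate protein binding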
[10] = test system: Sonic hedgehog protein (Shh); assay: small-molecule binders of Shh protein, primary screen, biochemical, small-molecule microarray, 635/667 nm fluorescence (AID 1151); details: small-molecule microarray binding, 635 nm fluorescence; higher = more signal;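 note: Shh protein binding to compounds spotted on small-molecule microarray slides; score combines spot fluorescence intensity with signal-to-noise across triplicate slides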

Chain of Streptavidin (Streptomyces avidinii) (P22629 whole entry, looked up): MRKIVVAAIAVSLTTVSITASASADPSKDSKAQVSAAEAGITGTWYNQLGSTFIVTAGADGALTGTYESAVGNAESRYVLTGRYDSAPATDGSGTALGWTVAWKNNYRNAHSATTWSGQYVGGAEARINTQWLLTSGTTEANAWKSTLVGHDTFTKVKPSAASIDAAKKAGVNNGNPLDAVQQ
Chain of Torsin-1A (Homo sapiens) (O14656 whole entry, looked up): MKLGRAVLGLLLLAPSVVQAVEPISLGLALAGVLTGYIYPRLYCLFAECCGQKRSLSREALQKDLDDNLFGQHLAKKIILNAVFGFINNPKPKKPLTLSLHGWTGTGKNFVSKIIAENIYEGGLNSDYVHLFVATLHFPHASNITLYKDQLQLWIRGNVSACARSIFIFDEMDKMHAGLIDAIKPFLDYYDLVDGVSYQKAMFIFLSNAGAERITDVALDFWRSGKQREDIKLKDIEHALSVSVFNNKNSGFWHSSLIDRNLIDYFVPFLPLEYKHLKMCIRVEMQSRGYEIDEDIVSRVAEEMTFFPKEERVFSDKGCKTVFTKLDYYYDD

SMILES	composite z-score [1]	z-score [2]	z-score [3]	z-score [4]	z-score [5]	composite z-score [6]	composite z-score [7]	composite z-score (Torsin-1A (Homo sapiens) [8])	composite z-score (Torsin-1A (Homo sapiens) [9])	composite z-score [10]
[N-]=[N+]=Nc1ccccc1C[C@]1(C(=O)N2CCCCC2)N=C(c2ccc(OCCCO)cc2)O[C@H]1c1ccccc1	0.982	-4.56 (inactive)	0.0619 (inactive)	-0.506 (inactive)	-0.0671 (inactive)	1.15	0.696	0.351	0.402	1.05
COc1ccc([Si](C)(C)[C@@H]2[C@@H](CC(=O)N3Cc4ccccc4C[C@H]3CO)O[C@]3(C(=O)N(Cc4ccc(I)cc4)c4ccccc43)[C@H]2C)cc1	0.206	-6.3 (inactive)	0.199 (inactive)	-0.477 (inactive)	0.0658 (inactive)	0.143	-0.101	0.211	0.204	1.94
COCCOC(=O)N1C(=O)[C@@]2(c3cc(C#CCNC(N)=O)ccc31)[C@H](c1ccccc1OCCO)N1[C@H](c3ccccc3)[C@H](c3ccccc3)OC(=O)[C@H]1[C@@H]2C(=O)N1CCCCCCC1	0.112	-0.923 (inactive)	0.342 (inactive)	0.2 (inactive)	1.97 (inactive)	0.777	0.168	0.419	0.367	0.83
C=CCNC(=O)[C@H]1[C@@H]2C(=O)O[C@@H](c3ccccc3)[C@@H](c3ccccc3)N2[C@@H](c2ccc(O)cc2)[C@]12C(=O)Nc1ccc(C#CCC(C(=O)OC)C(=O)OC)cc12	-0.223	0.15 (inactive)	0.278 (inactive)	-0.471 (inactive)	0.0988 (inactive)	-0.419	-0.0762	0.685	0.449	0.414
C=C(C(=O)CC[C@@H](OC(=O)c1cccnc1)c1cccc(OCCO)c1)C(C)C	0.222	-2.97 (inactive)	-0.372 (inactive)	1.67 (inactive)	-1.24 (inactive)	-0.0835	-0.0736	-0.0348	-0.234	1.72
O=C1O[C@H](c2ccccc2)[C@H](c2ccccc2)N2[C@H]1[C@@H](C(=O)N1CCCCCCC1)[C@]1(C(=O)Nc3ccc(C#CCCO)cc31)[C@H]2c1ccc(O)cc1	2.43	-1.76 (inactive)	-0.575 (inactive)	-0.438 (inactive)	-1.23 (inactive)	3.86	1.84	3.62	3.34	2.36
CCOC(=O)C=C1C[C@@H](c2cccc([N+](=O)[O-])c2)O[C@@H](c2cccc([N+](=O)[O-])c2)O1	0.719	-3.18 (inactive)	0.397 (inactive)	-0.527 (inactive)	-0.495 (inactive)	0.865	0.503	0.167	0.582	0.147
Cc1cccc([C@H]2C[C@H]3C(Br)=C[C@@]2(CO)C(=O)[C@]32CO2)c1	0.253	-0.376 (inactive)	-0.53 (inactive)	-0.595 (inactive)	3.9 (inactive)	-0.376	-0.128	-1.59	-1.08	0.462
C=CCC(OC(C)=O)[C@@H]1[C@@H](N(Cc2ccc(-c3ccccc3)cc2)C(=O)Cc2ccc(OC)cc2)c2cc(OCCCO)ccc2N1C(=O)c1ccc2ccccc2c1 (stereo not given in full)	-0.0966	-1.35 (inactive)	0.832 (inactive)	1.37 (inactive)	0.385 (inactive)	1.14	-0.153	-0.137	-0.451	0.234
COC(=O)[C@@]1(Cc2ccccc2)[C@H]2c3cc(C(=O)N(C)C)n(CCF)c3C[C@H]2CN1C(=O)c1ccccc1	0.633	-0.717 (inactive)	-0.247 (inactive)	0.387 (inactive)	0.218 (inactive)	1.74	0.333	-0.0224	1.16	-0.187
C=CC[C@H](O)c1ccc(O)c(F)c1	-0.863	-0.48 (inactive)	-0.955 (inactive)	-0.0392 (inactive)	-0.535 (inactive)	-1.39	-0.0429	-3.98	-1.66	-1.11
O=C1c2ccccc2[C@@]2(Cc3ccccc3N(CC(F)(F)F)C2=O)[C@H](c2ccc(CO)cc2)N1Cc1ccccc1	0.104	-4.1 (inactive)	-0.692 (inactive)	-0.258 (inactive)	-0.616 (inactive)	0.0298	-0.149	-0.118	-0.175	1.82
O=C(O)C1=CC[C@H]2C(=O)N(c3ccccc3)C(=O)[C@@H]12	0.144	0.704 (inactive)	0.317 (inactive)	0.173 (inactive)	0.676 (inactive)	1.22	0.0448	1	0.448	-0.323
C=CC[C@@]1(C(=O)NCCCOC)N=C(c2ccc(OCCCO)cc2)O[C@@H]1c1ccccc1CN=[N+]=[N-]	0.645	-3.72 (inactive)	-0.584 (inactive)	-0.45 (inactive)	-0.48 (inactive)	0.706	0.0921	0.112	0.734	0.0532
COC(=O)C[C@H]1O[C@]2(C(=O)N(C)c3ccccc32)[C@@H](C)[C@@H]1[Si](C)(C)c1ccccc1	0.148	-4.59 (inactive)	0.115 (inactive)	-0.141 (inactive)	-0.477 (inactive)	1.02	-0.204	0.262	0.395	1.65
C=CCNC(=O)[C@@H]1[C@H]2C(=O)O[C@H](c3ccccc3)[C@H](c3ccccc3)N2[C@H](c2ccc(O)cc2)[C@@]12C(=O)Nc1ccc(C#CC3=CCCCC3)cc12	0.779	-4.01 (inactive)	-0.909 (inactive)	0.119 (inactive)	-0.679 (inactive)	1.72	1.05	0.857	0.975	2.03
CC(C)C[C@H]1NC(=O)CNC(=O)[C@@]23C(=O)N[C@@H](Cc4ccccc4)C2[C@H](C)[C@@]2(C)O[C@H]2C3/C=C/C/C=C\CNC1=O (stereo not given in full)	-0.0443	0.0643 (inactive)	-0.0124 (inactive)	0.483 (inactive)	0.201 (inactive)	-0.185	-0.0719	-0.0633	0.129	1.93
COC(=O)C(CC#Cc1ccc2c(c1)[C@]1(C(=O)N2)[C@H](c2ccccc2OCCO)N2[C@H](c3ccccc3)[C@H](c3ccccc3)OC(=O)[C@H]2[C@@H]1C(=O)N1CCN(c2ncccn2)CC1)C(=O)OC	0.253	-4.92 (inactive)	-0.321 (inactive)	-0.375 (inactive)	2.68 (inactive)	1.06	-0.0695	1.03	0.498	1.11
C#CCN(C(=O)OC(C)(C)C)[C@H](CO)c1ccccc1	-0.1	-1.66 (inactive)	-0.141 (inactive)	0.0329 (inactive)	-0.653 (inactive)	-0.314	-0.128	0.435	0.411	0.0466
C=CCNC(=O)[C@H]1[C@@H]2C(=O)O[C@@H](c3ccccc3)[C@@H](c3ccccc3)N2[C@@H](c2ccc(O)cc2)[C@]12C(=O)N(C(=O)OCCOC)c1ccc(C#Cc3ccc(OC)cc3)cc12	0.334	-2.17 (inactive)	0.649 (inactive)	-0.195 (inactive)	1.43 (inactive)	0.21	0.153	0.0502	0.651	1.21
O=C1OCC=C[C@H]2OC34C=CCN(Cn5nnc6ccccc65)C(=O)[C@H]3N(CCO)C(=O)[C@@H]4[C@@H]12 (stereo not given in full)	-0.26	0.473 (inactive)	1.43 (inactive)	0.455 (inactive)	0.792 (inactive)	-1.02	-0.208	1.09	-1.8	-0.793
O=C1C[C@@](C(=O)NCC(F)(F)F)(c2ccc([N+](=O)[O-])cc2)[C@@H](c2ccc(CO)cc2I)N1CC12CC3CC(CC(C3)C1)C2	0.437	-5.73 (inactive)	-1.44 (inactive)	0.558 (inactive)	-1.01 (inactive)	0.229	0.0167	-0.286	-0.251	1.53

Source: PubChem BioAssay
